# An excerpt weighted towards active compounds, which were near 7.3% of everything screened.
# SMN2 splice enh: increases expression of the SMN2 splice variant. HEK293 SMN2-luciferase splicing reporter, luminescence, 30-36 h. Potency, µM (titrated, usually from 46.1 µM), for the others: at the highest dose activity change, positive = activation, most hits filed as activators. 2.8% of 210,000 active; further: % of control where 0% means no effect; nearly all actives have a fitted effect of over 55% in size
#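 HEK293 cells carry an SMN2 minigene-luciferase reporter in which exon 7 inclusion puts luciferase in frame. Cells were seeded at 2000 cells/well, attached for 10-12 hours, then exposed to compounds for 30-36 hours at 37C before ONE-Glo luminescence.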
# FLuc modulator: inhibits or activates purified firefly luciferase, miR-21 counter-screen; 6.9% of 360,000 active; purified FLuc, Km substrates, luminescence inhibition; Potency, µM (doses to about 57.5 µM), inactives show at the top dose activity change, negative = inhibition, usual class: inhibitors; P08659;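 further: plate controls were vehicle for no effect and reference inhibitor for full effect; nearly all actives have a fitted effect of over 55% in size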
# Target sequence (P08659 whole entry, looked up): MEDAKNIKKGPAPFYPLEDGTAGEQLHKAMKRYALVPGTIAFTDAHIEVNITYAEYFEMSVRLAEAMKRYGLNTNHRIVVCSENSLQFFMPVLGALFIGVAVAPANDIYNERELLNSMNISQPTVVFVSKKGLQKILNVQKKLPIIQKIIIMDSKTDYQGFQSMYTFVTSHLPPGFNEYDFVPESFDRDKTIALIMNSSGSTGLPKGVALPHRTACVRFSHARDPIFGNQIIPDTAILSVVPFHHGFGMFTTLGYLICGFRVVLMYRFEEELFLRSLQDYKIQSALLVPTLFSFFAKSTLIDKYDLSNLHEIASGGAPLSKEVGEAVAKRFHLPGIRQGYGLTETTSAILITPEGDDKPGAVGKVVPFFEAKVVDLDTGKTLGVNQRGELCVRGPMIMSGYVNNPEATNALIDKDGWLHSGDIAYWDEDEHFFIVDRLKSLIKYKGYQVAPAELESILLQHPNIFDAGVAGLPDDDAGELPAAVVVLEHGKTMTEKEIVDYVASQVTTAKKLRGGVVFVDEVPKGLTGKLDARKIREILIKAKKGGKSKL
#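 Purified P. pyralis luciferase (10nM final) with 10uM D-luciferin and 10uM ATP (Km levels) in 50mM Tris acetate pH 7.5, 10mM Mg acetate, 0.01% Tween-20, 0.05% BSA; qHTS 6-point titration, ~60 µM downward; luminescence read.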
# KinaseGlo FLuc: counter-screen: inhibitors of Kinase-Glo firefly luciferase | 0.28% of 200,000 active | Potency, µM (doses to about 38.3 µM), inactives show at the highest dose activity change, negative = inhibition, actives largely listed as inhibitors | Kinase-Glo luciferase, ATP luminescence, 8 min | Q27757 | AID 1379; further: on the % scale 0 is the no-effect control and ±100 the full control effect; nearly all actives have a fitted effect of over 60% in size
#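 Compounds were added to a substrate mix at pH 7.2 (50 mM imidazole, 10 uM ATP, within the enzyme's linear range), followed by Kinase-Glo detection reagent; luminescence was measured after 8 minutes at ambient temperature.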
# NPC1 prom act: NPC1 promoter activation. 2.4% of 320,000 active. Potency, µM (doses to about 9.22 µM), for inactives: at the top dose activation, most hits filed as activators. Huh7 NPC1 promoter luciferase reporter, 24 h; further: % of control where 0% means no effect; nearly all actives have a fitted effect of over 60% in size
#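 NPC1 promoter–luciferase Huh7 cells; 24 h compound; luminescence.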
# Rab9 promoter act: activates the Rab9 promoter. Potency, µM (series often up to 9.22 µM), inactives show at the highest dose activation, negative = inhibition, usual class: activators. Huh7 Rab9 promoter-luciferase reporter, luminescence, 24 h. 2.8% of 320,000 active. AID 485297; further: % of control where 0% means no effect; nearly all actives have a fitted effect of over 60% in size
#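 Stable Rab9-luc Huh7, 1500 cells/well, 2 h settle; cmpd in DMSO, 24 h, 37 °C/5% CO2; luciferase reagent 10 min RT; luminescence.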
# The depositor's hits bear a star; ? = inconclusive; nt = no result shown; ! = repeats disagree; [ ] = remark or other dose. The call rests on the fitted dose curve; in most records, active means well fitted curve in the direction sought with a large enough effect; inconclusive means small, poorly fitted or top-dose-only effect, or another doubt; inactive means no such curve, though single readings can be large; an effect the other way counts as inactive or inconclusive. Potency means the concentration at half of the fitted maximal effect.
SMILES,SMN2 splice enh,FLuc modulator,KinaseGlo FLuc,NPC1 prom act,Rab9 promoter act
CN(C)C(=O)Oc1ccnc2cc(Cl)ccc12,?,1%,2%,-7%,-5%
CCCC(c1nnnn1Cc1cccs1)N1CCN(c2nc3ccccc3s2)CC1 (stereo unspecified),-71%,0%,1%,2%,1%
CN(C)CCC(C#N)(c1ccccc1)c1ccccc1,-8%[9.22 µM],nt,-1%[7.66 µM],nt,nt
COc1ccc(N2C(=O)/C(=C/C=C/c3ccccc3[N+](=O)[O-])C(=O)NC2=S)cc1,-7%,24µM*,2%,-1%,1%
C[C@@]12CC[C@H]3[C@@H](CC[C@H]4C[C@@H](O)CC[C@]43C)[C@H]1CC[C@@H]2C(=O)C[C@H](O)C(F)(F)F,-9%[9.22 µM],nt,-5%[7.66 µM],nt,nt
Cc1cc(C(=O)Nc2ccc(CC(=O)O)cc2)c(C)o1,nt,11µM*,nt,-8%,3%
CCOc1ccc(N2C(=O)NC(=O)/C(=C\c3ccc(N4CCOCC4)cc3C)C2=O)cc1,-5%,?,-5%,0%,2%
O=C1NC(=O)C(=Cc2ccc3ccccc3c2)C(=O)N1,nt,?,nt,-5%,0%
Nc1nc(N)c(Cn2ccnc2)c(=O)[nH]1,-3%[9.22 µM],nt,0%[7.66 µM],nt,nt
Cc1ccc(OCCOc2cccc(C=C3C(=O)NC(=O)NC3=O)c2)cc1,nt,8.5µM*,nt,0.32µM*,0.32µM*
CC(=O)Nc1ccccc1C(=O)OCC(=O)c1ccccc1Cl,17%,9.5µM*,1%,?,3.5µM*
COc1ccc(C/C(=N\OC(C)=O)c2ccc(OC)cc2)cc1,nt,0.6µM*,nt,14%,15%
CNC(=O)Oc1ccccc1OC(C)C,-3%,nt,-3%,nt,nt
COc1ccccc1/C=C1\C(=O)NC(=S)N(c2ccccc2)C1=O,nt,-8%,nt,-1%,0%
COc1ccc(-c2cc(C(=O)N3CCC4(CC3)OCCO4)c3ccccc3n2)cc1,nt,2.1µM*,nt,26%,?
COc1ccc(-n2nc(C(=O)NCC(=O)N3CCC4(CC3)OCCO4)c3ccccc3c2=O)cc1Cl,nt,1.2µM*,nt,?,?
Cc1ccc(N2C(=O)NC(=O)/C(=C\c3ccc(N4CCOCC4)cc3)C2=O)cc1,10%,-18%,-8%,9%,1%
Cc1c(OCC(F)(F)F)ccnc1CS(=O)c1nc2ccccc2[nH]1 (stereo unspecified),-10%,13µM*!,-6%,2.8µM*,4µM*
CCC(=O)c1ccc(OC(=O)N(C)c2ccccc2)cc1,11µM*,?,-1%,2.8µM*,2.2µM*
CC[C@]1(OC(=O)CN)C(=O)OCc2c1cc1n(c2=O)Cc2cc3ccccc3nc2-1,-30%[9.22 µM],nt,-5%[7.66 µM],nt,nt
O=C(O)c1ccccc1Nc1cccc(C(F)(F)F)c1,-25%,15µM*,0%,1%,-11%
C/C(=C\C(=O)c1ccc(Br)cc1)NCc1ccccc1,-4%,24µM*,-3%,1%,18%
ClCC[N+]12CC[N+](CCCl)(CC1)C2 (tested in a mixture with another compound),14%[9.22 µM],nt,-6%[7.66 µM],nt,nt
CC1CCN(CC(=O)c2ccccc2Cl)CC1,?,11µM*,-3%,23%,?
NC(N)=N/N=C/c1cn(-c2ccccc2)nc1-c1cccs1,-14%,4.3µM*,-5%,0%,-3%
SMILES,SMN2 splice enh,FLuc modulator,KinaseGlo FLuc,NPC1 prom act,Rab9 promoter act
COc1ccc(NC(=O)O/N=C/c2ccccc2)cc1,nt,9.5µM*,nt,3.5µM*,?
Nc1nc(N)c(N=Nc2ccc([As](=O)(O)O)c(O)c2)c(N)n1,-14%[9.22 µM],nt,-4%[7.66 µM],nt,nt
COCCCOc1ccnc(CS(=O)c2nc3ccccc3[nH]2)c1C (stereo unspecified),nt,?,-5%[39.9 µM],3.2µM*,2.8µM*
CSc1nnc(OC(=O)N(C)C)n1-c1ccc(Cl)cc1,nt,2%,nt,0%,-1%
Cc1ccc(C2(c3ccc(C)c(O)c3C)CCN(C)CC2)c(C)c1O,-5%[9.22 µM],nt,1%[7.66 µM],nt,nt
CN(C(=O)Oc1ccc(F)cc1)c1ccccc1,nt,3%,nt,0%,1%
COc1ccc(NC(=O)CSc2nc(-c3ccco3)cc(C(F)(F)F)n2)cc1OC,-48%,3%,nt,nt,nt
O=S(=O)(NCCO)c1cc[c]([Sb])cc1,-4%[9.22 µM],nt,-4%[7.66 µM],nt,nt
Cc1ccc(NC(=[OH+])c2cc3ccccc3cc2O)c(C)c1.Cc1ccc(NC(=[OH+])c2cc3ccccc3cc2O)c(C)c1.[Ni],23%[9.22 µM],nt,-7%[7.66 µM],nt,nt
Cn1c(=O)cc(SCC(=O)N2CCC3(CC2)OCCO3)c2ccc(Cl)cc21,20µM*,1%,-3%,-1%,-2%
On1ccccc1=S,nt,8.5µM*,nt,-24%,-36%
NC[C@@H](O)CSP(=O)(O)O,-15%[9.22 µM],nt,-3%[7.66 µM],nt,nt
O=C(O)[C@H]1C2c3ccccc3C(c3ccccc32)[C@@H]1C(=O)NCC1CC1,-3%[9.22 µM],nt,-2%[7.66 µM],nt,nt
Cc1ccc(Cn2cccc(C(=O)Nc3ccc(C)c(Cl)c3)c2=O)cc1,nt,-1%,nt,nt,nt
CSc1cccc(CNC(=O)C2CCC(=O)N(Cc3cccc(C(F)(F)F)c3)C2)c1 (stereo unspecified),nt,17µM*,nt,?,?
CCN(CC)c1ccc(/C=C/[N+](=O)[O-])cc1,14%,19µM*,-1%,-6%,-3%
COc1ccc(/C=C2\C(=O)NC(=O)N(Cc3ccccc3)C2=O)c(OC)c1OC,7%,-20%,3%,3%,0%
Cc1cccc(NC(=O)CSc2ccc(-c3ccco3)nn2)c1,-37%,27µM*,2%,1%,14%
Cc1cc(NC(=O)c2noc3c2CCCCC3)no1,?,15µM*,1%,?,?

# Screens deposited in PubChem BioAssay by National Center for Advancing Translational Sciences (NCATS).
